Experimental findings from the supplement of paper PMC12297408 are described below.

The structures appear in SMILES notation. Structures can show the parent of a compound that is named as a salt. Screen size: about 1,300 compounds; about 40 (3%) showed activity. Many of the other results were omitted from the sample, so actives are more common in it than they were. Unmarked numbers belong to inactive results.

The subject of the assay is Plasmodium falciparum NF54/iGP1_RE9H ulg8 stage V gametocytes. Kind of assay: gametocyte viability (luciferase signal relative to DMSO control) (% of DMSO control); higher = less gametocytocidal activity, active = 50 or less. As to conditions: exposure time: 72 h. In outline:
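Viability was calculated relative to the mean of DMSO vehicle wells on each plate. Day-12 stage V gametocytes of line NF54/iGP1_RE9Hulg8 (~2.5% gametocytemia, 3% hematocrit, 0.5% Albumax II medium) were exposed in 96-well plates to compounds at final 10 µM or 1 µM, one well each, for 72 h at 37 °C. Luminescence was then read on an IVIS Lumina II after D-luciferin addition.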

Consider `Nc1c2ccccc2nc2ccccc12` [Aminacrine], for which the gametocyte viability by setting is: (concentration: 1 µM) 85.8; (concentration: 10 µM) 81.4.
Turning to `CCOC(=O)C1=C(C)NC(C)=C(C(=O)OCC)C1c1ccccc1/C=C/C(=O)OC(C)(C)C` [Lacidipine], the gametocyte viability by setting is: (concentration: 1 µM) 97.1; (concentration: 10 µM) 96.5.
Turning to `N#Cc1cc(NC(=O)C(=O)O)c(Cl)c(NC(=O)C(=O)O)c1` [Lodoxamide], the gametocyte viability is 91.8 (concentration: 1 µM) and 102 (concentration: 10 µM).
For `CCCC1C(=O)N2C(N(C)C)=Nc3ccc(C)cc3N2C1=O` (configuration not stated) [Azapropazone], in that order: 89.5 and 87.5.
For `CCCCC(CC)CNC(=N)NC(=N)NCCCCCCNC(=N)NC(=N)NCC(CC)CCCC` (configuration not stated) [Alexidine dihydrochloride], in that order: 36.2 (active) and 0.515 (active).
For `CCCCC(=O)N(Cc1ccc(-c2ccccc2-c2nnn[nH]2)cc1)[C@H](C(=O)O)C(C)C` [Valsartan], in that order: 81.5 and 81.
On to `O=C1CN(/N=C/c2ccc([N+](=O)[O-])o2)C(=O)N1` [Nitrofurantoin], for which the gametocyte viability is 83.4 (concentration: 1 µM) and 82.5 (concentration: 10 µM).
For `CN1CCN2c3ncccc3Cc3ccccc3C2C1` (configuration not stated) [Mirtazapine], in that order: 79.6 and 77.4.
`COc1ccc(/C=C/C(=O)Nc2ccccc2C(=O)O)cc1OC` [Tranilast]: the gametocyte viability by setting is: (concentration: 1 µM) 68.5; (concentration: 10 µM) 40.9 (active).
`CN1CCC(=C2c3ccccc3CCc3cccnc32)CC1` [Azatadine maleate]: the gametocyte viability by setting is: (concentration: 1 µM) 79.7; (concentration: 10 µM) 80.8.
For `CCCCCNC(=N)N/N=C/c1c[nH]c2ccc(OC)cc12` [Tegaserod maleate], in that order: 88.4 and 6.12 (active).
For `C#C[C@]1(O)CC[C@H]2[C@@H]3CCC4=C(CCC(=O)C4)[C@H]3CC[C@@]21C` [Norethynodrel], in that order: 83.2 and 68.7.
For `O=C1c2cccc(O)c2C(=O)c2c(O)cccc21` [1,8-Dihydroxyanthraquinone], the gametocyte viability by setting is: (concentration: 1 µM) 82.8; (concentration: 10 µM) 85.1.
For `COc1ccc(CCN(C)CCCC(C#N)(c2ccc(OC)c(OC)c2)C(C)C)cc1OC` (configuration not stated) [Verapamil hydrochloride], in that order: 91.8 and 99.3.
Consider `COc1cc(NC(C)CCCN)c2ncccc2c1` (configuration not stated) [Primaquine diphosphate], for which the gametocyte viability was 83.1 (concentration: 1 µM) and 35.1 (active) (concentration: 10 µM).
For `Cc1c(C)c2c(c(C)c1O)CCC(C)(C(=O)O)O2` (configuration not stated) [Trolox], in that order: 88.2 and 87.5.
For `CC[C@@H]1C(=O)OC[C@@H]1Cc1cncn1C` [Pilocarpine nitrate], in that order: 98.2 and 98.
For `O=C1c2c(O)ccc(O)c2C(=O)c2c(NCCNCCO)ccc(NCCNCCO)c21` [Mitoxantrone dihydrochloride], in that order: 86.2 and 12.9 (active).
For the compound `CC(=O)OCC(=O)[C@@]12N=C(C)O[C@@H]1C[C@H]1[C@@H]3CCC4=CC(=O)C=C[C@]4(C)[C@H]3[C@@H](O)C[C@@]12C` [Deflazacort], the gametocyte viability reads like this: (concentration: 1 µM) 95.7; (concentration: 10 µM) 104.
For `N/C(=N\C(=O)c1nc(Cl)c(N)nc1N)NCc1ccccc1` [Benzamil hydrochloride], in that order: 88.7 and 81.1.
With `CCCc1cc(C(N)=S)ccn1` [Prothionamide], the gametocyte viability is, setting by setting: (concentration: 1 µM) 93.7; (concentration: 10 µM) 95.2.
In the case of `CCN1CCN(C(=O)N[C@@H](C(=O)N[C@@H]2C(=O)N3C(C(=O)O)=C(CSc4nnnn4C)CS[C@H]23)c2ccc(O)cc2)C(=O)C1=O` [Cefoperazone dihydrate], the gametocyte viability reads like this: (concentration: 1 µM) 79.3; (concentration: 10 µM) 83.8.
`NC[C@@H]1O[C@H](O[C@H]2[C@@H](O)[C@H](O[C@@H]3[C@@H](O)[C@H](N)C[C@H](N)[C@H]3O[C@H]3O[C@H](CN)[C@@H](O)[C@H](O)[C@H]3N)O[C@@H]2CO)[C@H](N)[C@@H](O)[C@@H]1O` [Neomycin sulfate]: the gametocyte viability was 81.7 (concentration: 1 µM) and 84.7 (concentration: 10 µM).
For `CC1c2cccc(O)c2C(O)=C2C(=O)C3(O)C(O)=C(C(N)=O)C(=O)C(N(C)C)C3C(O)C21` (configuration not stated) [Doxycycline hydrochloride], in that order: 94.5 and 92.2.
For `COc1ccc(CN(CCN(C)C)c2ccccn2)cc1` [Pyrilamine maleate], in that order: 90.9 and 100.
For `CC(C)NC(=N)NC(=N)Nc1ccc(Cl)cc1` [Proguanil hydrochloride], in that order: 100 and 106.
For `O=C(O)CN(CCN(CC(=O)O)CC(=O)O)CCN(CC(=O)O)CC(=O)O` [Pentetic acid], the gametocyte viability by setting is: (concentration: 1 µM) 101; (concentration: 10 µM) 101.
For the compound `O=C(O)c1ccccc1C(=O)Nc1ccc(S(=O)(=O)Nc2nccs2)cc1` [Phthalylsulfathiazole], the gametocyte viability (concentration: 1 µM) is 82.3 and the gametocyte viability (concentration: 10 µM) is 85.4.
For `CCOC(=O)C1=C(COCCN)NC(C)=C(C(=O)OC)C1c1ccccc1Cl` (configuration not stated) [Amlodipine], the gametocyte viability was 82.2 (concentration: 1 µM) and 63.1 (concentration: 10 µM).
For `CN(C)CCN(Cc1ccc(Cl)cc1)c1ccccn1` [Chloropyramine hydrochloride], in that order: 87.4 and 90.3.
For `CC1(C)O[C@@H]2C[C@H]3[C@@H]4C[C@H](F)C5=CC(=O)C=C[C@]5(C)[C@@]4(F)[C@@H](O)C[C@]3(C)[C@]2(C(=O)CO)O1` [Fluocinolone acetonide], in that order: 83.3 and 83.3.
As for `CC(C(O)c1ccc(O)cc1)N1CCC(Cc2ccccc2)CC1` (configuration not stated) [Ifenprodil tartrate], the gametocyte viability is, setting by setting: (concentration: 1 µM) 81.9; (concentration: 10 µM) 79.7.
As to `CCC(C)(C)c1ccc(CC(C)CN2C[C@@H](C)O[C@@H](C)C2)cc1` (some centres not stated) [Amorolfine hydrochloride], the gametocyte viability is 79.2 (concentration: 1 µM) and 71.3 (concentration: 10 µM).
For `CN(C)CC/C=C1/c2ccccc2COc2ccc(CC(=O)O)cc21` [Olopatadine hydrochloride], in that order: 77.9 and 86.5.
For `COc1cc2nc(N3CCN(C(=O)c4ccco4)CC3)nc(N)c2cc1OC` [Prazosin hydrochloride], in that order: 90.8 and 42.9 (active).
For `CN1CCC(=C2c3ccccc3CC(=O)c3sccc32)CC1` [Ketotifen fumarate], in that order: 79.5 and 84.2.
Turning to `COc1cccc2c1C(=O)c1c(O)c3c(c(O)c1C2=O)C[C@@](O)(C(C)=O)C[C@@H]3O[C@H]1C[C@H](N)[C@H](O)[C@H](C)O1` [Daunorubicin hydrochloride], the gametocyte viability is 69.8 (concentration: 1 µM) and 7.37 (active) (concentration: 10 µM).
For `COc1ccccc1N1CCN(CCCCNC(=O)c2ccc3ccccc3c2)CC1`, in that order: 82.8 and 73.7.
For `Cc1cccc(C)c1NC(=O)C(C)N` (configuration not stated) [Tocainide hydrochloride], in that order: 91.8 and 90.2.
For `CO[C@@]1(NC(=O)Cc2cccs2)C(=O)N2C(C(=O)O)=C(COC(N)=O)CS[C@@H]21` [Cefoxitin sodium salt], in that order: 85.9 and 81.1.
Take `Cc1cc(C(C)(C)C)c(O)c(C)c1CC1=NCCN1` [Oxymetazoline hydrochloride]: the gametocyte viability reads like this: (concentration: 1 µM) 89.6; (concentration: 10 µM) 90.7.
As to `CCOC(=O)c1ccc(OC(=O)CCCCCNC(=N)N)cc1` [Gabexate mesilate], the gametocyte viability was 88.8 (concentration: 1 µM) and 92 (concentration: 10 µM).
For `CC(N)CCCC(C)(C)O` (configuration not stated) [Heptaminol hydrochloride], in that order: 82.3 and 84.6.
For `CC#C[C@]1(O)CC[C@H]2[C@@H]3CCC4=CC(=O)CCC4=C3[C@@H](c3ccc(N(C)C)cc3)C[C@@]21C` [Mifepristone], in that order: 83.1 and 83.2.
For `N#CC(c1ccc(Cl)cc1)c1c(Cl)cc(-n2ncc(=O)[nH]c2=O)cc1Cl` (configuration not stated) [Diclazuril], in that order: 92.9 and 91.4.
For `CC(=O)N(O)CCCCCNC(=O)CCC(=O)N(O)CCCCCNC(=O)CCC(=O)N(O)CCCCCN` [Deferoxamine mesylate], the gametocyte viability (concentration: 1 µM) is 90.6 and the gametocyte viability (concentration: 10 µM) is 82.7.
With `Cc1ccccc1C(OCCN(C)C)c1ccccc1` (configuration not stated) [Orphenadrine hydrochloride], the gametocyte viability was 84.4 (concentration: 1 µM) and 87.5 (concentration: 10 µM).
For `CN(C)CCOC1=Cc2ccccc2Sc2ccc(Cl)cc21` [Zotepine], in that order: 91.1 and 86.
For `COc1cc(C(=O)N2CCOCC2)cc(OC)c1OC` [Trimetozine], in that order: 81.7 and 80.2.
For `COc1cccc2c1C(=O)c1c(O)c3c(c(O)c1C2=O)C[C@@](O)(C(=O)CO)C[C@@H]3O[C@H]1C[C@H](N)[C@H](O)[C@H](C)O1` [Doxorubicin hydrochloride], in that order: 64.5 and 19 (active).
For the compound `CN1CCN(CCCN2c3ccccc3Sc3ccc(Cl)cc32)CC1` [Prochlorperazine dimaleate], the gametocyte viability by setting is: (concentration: 1 µM) 81.3; (concentration: 10 µM) 78.9.
For `COc1cccc(OC)c1C(=O)N[C@@H]1C(=O)N2[C@@H]1SC(C)(C)[C@@H]2C(=O)O` [Methicillin sodium], in that order: 83.4 and 83.1.
Turning to `CCCNCC(O)COc1ccccc1C(=O)CCc1ccccc1` (configuration not stated) [Propafenone hydrochloride], the gametocyte viability is, setting by setting: (concentration: 1 µM) 81.6; (concentration: 10 µM) 75.7.
With `CC(C)(C)NC(=O)[C@@H]1CN(Cc2cccnc2)CCN1C[C@@H](O)C[C@@H](Cc1ccccc1)C(=O)N[C@H]1c2ccccc2C[C@H]1O` [Indinavir sulfate], the gametocyte viability runs as follows: (concentration: 1 µM) 67; (concentration: 10 µM) 40 (active).
For `CN1CCN(CC(=O)N2c3ccccc3C(=O)Nc3cccnc32)CC1` [Pirenzepine dihydrochloride], in that order: 86.5 and 83.3.
For `Cn1c(=O)c2c(ncn2CC2OCCO2)n(C)c1=O` [Doxofylline], in that order: 86.6 and 86.7.
